Compound activity as filed in PubChem BioAssay.
Hits are enriched below; roughly 6.5% of the tested compounds scored in any of these assays.
Vaccinia mCherry = vaccinia inhibition (mCherry reporter) | Vaccinia virus mCherry reporter infection, fluorescence | 310,000 compounds, 0.63% hits | AID 720579 | Potency, µM (doses to about 36.5 µM), for inactives: top-dose activity change, negative = inhibition, actives largely listed as inhibitors; calls by dose curve; tested in A549 cells; also: potency is read from the fitted curve at half-maximal effect; nearly all actives have a fitted effect of over 35% in size
VACV Venus inh = inhibitors of vaccinia virus (Venus reporter); Vaccinia virus Venus reporter expression, fluorescence; Potency, µM (doses to about 36.5 µM), without a hit: at the highest dose activity change, negative = inhibition, usual class: inhibitors; 330,000 compounds, 0.46% hits; calls by dose curve; tested in A549 cells; also: potency is read from the fitted curve at half-maximal effect; nearly all actives have a fitted effect of over 30% in size
HCMV inh = blocks human cytomegalovirus replication. activity change, negative = inhibition, % at 57.5 µM. HFF cells, HCMV-luciferase reporter, 72 h; hits give low values. AID 1259415. 410,000 compounds, 4.5% hits; in the data active = activity change below about -60%; inconclusive = no clear call, values can overlap the other calls; inactive = above about -39%
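HFF cells seeded 16 h at 37C, treated with compounds, infected with luciferase-reporter HCMV at MOI 1 PFU/cell; luciferase read at 72 h post infection, normalized to buffer-only and Salinomycin controls.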
MARV entry inh = blocks Marburg virus binding to or entry into cells; Marburg virus pseudotyped entry inhibition, cell reporter; 300,000 compounds, 1.8% hits; Potency, µM (top dose mostly 37.8 µM), without a hit: top-dose activity change, negative = inhibition, usual class: inhibitors; calls by dose curve; tested in HEK293 cells; also: potency is read from the fitted curve at half-maximal effect
LASV entry inh = blocks Lassa virus binding to or entry into cells; Lassa virus pseudotype entry inhibition, cell reporter; Potency, µM (titrated, usually from 37.9 µM), inactives show at the top dose activity change, negative = inhibition, most hits filed as inhibitors; 300,000 compounds, 1.2% hits; AID 540256; calls by dose curve; tested in HEK293 cells; also: potency is read from the fitted curve at half-maximal effect; nearly all actives have a fitted effect of over 50% in size
FMDV inh = antivirals against foot and mouth disease virus; Potency, µM (top dose mostly 57.9 µM), without a hit: at the highest dose activity change, negative = inhibition, hits mostly inhibitors; AID 1159524; FMDV antiviral cell-based qHTS; 410,000 compounds, 1.2% hits; calls by dose curve; tested in HEK293T cells; also: read-out not given here; potency is read from the fitted curve at half-maximal effect; nearly all actives have a fitted effect of over 45% in size
* marks the source's active call; other numbers are inactive results; i = inactive; u = inconclusive; x = no result shown; + = active, no number; [ ] = another dose, or the depositor's remark. % is scaled to controls: 0 for no effect and ±100 for the full control effect.

SMILES	Vaccinia mCherry	VACV Venus inh	HCMV inh	MARV entry inh	LASV entry inh	FMDV inh
COC(=O)c1c(NC(=O)CCS(=O)(=O)c2ccccc2)sc2c1CCN(C)C2	u	u	-90.1*	-3.4%	-0.3%	-8.5%
CCCc1cc(C(=O)Nc2cc(C)ccc2O)no1	u	-7.6%	-69.1*	u	u	40.7%
COc1ccc(OC)c(NC(=O)c2c(NCc3ccc(N(C)C)cc3)sc3c2CCCC3)c1	-11.5%	-4.1%	-23.1	x	-11.7%[46.1 µM]	0.0%
Cc1nc(Sc2nnnn2C2CC2)c2c(-c3ccccc3)csc2n1	u	-27.8%	x	x	x	x
Nc1c(C(=O)c2ccccc2)sc(Nc2ccc(Cl)c(Cl)c2)c1C(=O)Nc1ccccc1	u	u	-107.0*	x	u	-23.9%
O=C(Nc1ccccc1)Nc1cc(Cl)cc(Cl)c1	x	11.2µM*	-91.4*	u	u	-28.7%
O=C(O)c1ccc(NC(=O)c2cccc(S(=O)(=O)Nc3ccc(C(=O)O)cc3)c2)cc1	x	x	14.4	x	x	-24.3%
COc1ccc(CNS(=O)(=O)c2c(C)[nH]c(C)c2C(=O)N2CCCC2)cc1	-13.5%[7.34 µM]	-2.2%[7.34 µM]	-62.0*	x	x	-13.5%
COC(=O)NC(/C=C/c1ccco1)[C@@]1(C(=O)OC)CCCC1=O (stereo not given in full)	x	x	x	3.0%[14.2 µM]	x	x
O=c1c(-c2cccs2)nc2cncnc2n1Cc1ccccc1	x	x	x	x	x	4.0%
CCN(CC)CCCNC(=S)N1CCN(c2nc(-c3ccc(F)cc3)cs2)CC1	i	u	-96.7*	10µM*	u	u
Cc1ccc(-n2nc3c(N4CCC(C(=O)NCc5ccccc5C)CC4)nnc(C)c3c2C)cc1	x	x	x	x	x	-17.5%
CC1=NN(c2ccccc2)C(=O)C1C(=S)SC1CC(=O)NC1=O (stereo not given)	i	-8.8%	-87.7*	x	x	22.2%
COc1cccc(NC(=O)CSc2c3c(nc4ccccc24)CCCC3)c1	-2.2%	7.9%	9.0	u	u	31.6µM*
COC(=O)[C@@]12OC[C@]34[C@H]([C@@H](O)[C@@H]1O)[C@@]1(C)C(=O)C(O[C@@H]5OC(CO)[C@@H](O)[C@@H](O)[C@@H]5O)=C[C@@H](C)[C@@H]1C[C@H]3OC(=O)[C@H](OC(=O)/C=C(\C)C(C)(C)OC(C)=O)[C@@H]24 (stereo not given in full)	8.91µM*	8.91µM*	x	x	x	0.0%
C=C1C(=O)OC2C=C(CO)CCC=C(CO)CC(OC(=O)C(C)C)C12 (stereo not given)	-3.1%	-4.1%	7.3	u	u	39.8µM*
COc1ccc(-c2c(C)nn3c(-c4ccccc4)cc(C)nc23)cc1OC	u	u	-16.6	-2.0%[46.1 µM]	-0.6%[46.1 µM]	u
C/C(CC(C)C)=N/Nc1ccc([N+](=O)[O-])cc1[N+](=O)[O-]	x	x	-16.8	x	x	-8.8%
O=C(NCc1c(-n2cccc2)sc2c1CCCC2)Nc1cccc(C(F)(F)F)c1	u	u	-73.0*	19.1%[46.1 µM]	22.9%[46.1 µM]	u
Cc1sc(NC(=O)c2ccco2)c(C(c2ccc(F)cc2)N2CCN(C)CC2)c1C (stereo not given)	i	-18.2%	x	6.31µM*	u	-1.5%
CCCOc1ccc(NC(=O)c2c(-c3ccccc3)noc2C)cc1	3.4%	-14.4%	-2.7	x	x	-18.7%
c1ccc(-c2ccc(-c3nc(-c4ccncc4)no3)cc2)cc1	-11.7%	-4.5%	-71.8*	u	u	x
Cc1ccc(OCCCNC2CCCC2)cc1	x	x	-6.4	16.4%	-1.1%	3.2%
CCc1ccc(S(=O)(=O)/N=C2\C=C(Nc3ccc(C(=O)O)cc3)C(=O)c3ccccc32)cc1	u	-6.4%	-97.6*	u	u	u
Cc1nc2ccccc2n1Cc1ccc(Cl)cc1	-9.6%	u	-89.2*	x	x	u
SMILES	Vaccinia mCherry	VACV Venus inh	HCMV inh	MARV entry inh	LASV entry inh	FMDV inh
c1ccc(Nc2nnc(-c3ccc4c(c3)OCO4)o2)cc1	x	x	-39.6	x	x	x
Cc1ccc(NC(=O)c2sc3ccccc3c2Cl)nc1	-14.7%	-11.0%	15.5	u	5.8µM*	x
CCOC(=O)C1=C(C)N=C2c3ccccc3C(=O)C2C1c1ccc(Cl)cc1 (stereo not given)	-20.1%	-21.5%	-80.0*	u	u	u
O=C(COC(=O)Cc1c(Cl)cccc1Cl)NCc1ccccc1	u	-19.7%	-67.9*	x	x	-23.9%
Cc1c(-c2ccc(O)cc2)nn(-c2ccc(O)cc2)c1-c1ccc(OCCN2CCCCC2)cc1	x	x	x	x	x	0.0%
Cc1ccc(C(=O)CSc2nnnn2C(C)C)c(C)c1	u	-19.2%	u	5.62µM*	7.08µM*	14.1µM*
CCCCOc1ccc(Br)cc1/C(C)=N/NC1=NCCN1	x	6.31µM*	-100.3*	10µM*	11.2µM*	14.1µM*
COc1ccccc1NS(=O)(=O)c1cc(NC(=S)Nc2cc(C)cc(C)c2)ccc1Cl	-27.8%	-15.1%	-82.1*	u	-21.2%	u
c1ccc(N2CCN(c3ncnc4c3oc3ccccc34)CC2)cc1	i	-7.0%	-28.9	u	7.2%	35.5µM*
CCNC(=S)N1CCN(c2nc(-c3ccc(F)cc3)cs2)CC1	x	x	-60.9*	x	x	u
CN1CCCN(C(=O)CSc2nc3cccnc3n2C)CC1	x	x	7.8	x	x	x
C=CCOC(=O)N[C@H](c1cccc(C(F)(F)F)c1)C(C(C)=O)C(C)=O	x	x	x	-5.1%[14.2 µM]	x	x
O=C(N/N=C/c1cc(Cl)cc([N+](=O)[O-])c1O)c1ccc2c(c1)OCO2	x	x	-23.1	x	x	18.3%
Cc1nn(-c2ccccc2)c(OC(=O)c2ccccc2F)c1S(=O)(=O)c1ccccc1	-13.8%	-5.0%	5.3	2.3%[46.1 µM]	-11.1%[46.1 µM]	6.3%
NC(=S)NN=C1CCC2(CCCCC2)CC1	u	u	-32.6	u	6.5%	-9.3%
Cc1ccc(N(CC(=O)NCc2ccc(OC(C)C)cc2)S(=O)(=O)N(C)C)cc1	-19.5%	-16.1%	-3.8	x	5.01µM*	u
Oc1ccc(C[C@H]2CNCCN2CCCCC2CCCCC2)cc1	u	11.2µM*	u	x	x	-26.8%
O=C(c1ccncc1)N1N=C2CCCCCC2C1(O)C(F)(F)F (stereo not given)	x	x	u	5.6%	12.3%	-3.0%
COc1ccc(NC(=O)CSc2nc3c(oc4ccccc43)c(=O)n2Cc2ccco2)cc1Cl	-3.2%[7.34 µM]	-7.7%[7.34 µM]	-97.8*	u	x	7.1%
COc1ccccc1/C=C/C(=O)NCCC1=CCCCC1	i	0.7%	-18.0	u	7.94µM*	0.0%
COc1ccc(-c2cc3nc(C)c(CCC(=O)N4CCN(c5ccccc5F)CC4)c(C)n3n2)c(OC)c1	-7.0%	-1.3%	-4.3	5.7%[46.1 µM]	9.8%[46.1 µM]	u
COc1cc(Cl)c(C)cc1NC(=O)Cn1cnc2sc(C)c(S(=O)(=O)N3CCCCC3)c2c1=O	-14.4%	-20.7%	-9.4	u	-1.4%[46.1 µM]	0.0%
Cc1cc(-c2ccc(N=Nc3c(S(=O)(=O)O)cc4cc(S(=O)(=O)O)cc(N)c4c3O)c(C)c2)ccc1N=Nc1c(S(=O)(=O)O)cc2cc(S(=O)(=O)O)cc(N)c2c1O	x	x	x	15.8µM*	u	x
Cc1ccc(NC(=O)/C(C#N)=C/c2cc(C)n(-c3ccc(Br)cc3)c2C)cc1C	-8.5%	-19.2%	-108.5*	x	10.4%[46.1 µM]	u
